Hits are enriched below; roughly 1.1% of the tested compounds scored in any of these assays.
HEK293 viab: cell viability loss counter-screen. HEK-293-SNCA-luc viability, GF-AFC fluorescence, 24 h. Potency, µM (doses to about 57.1 µM), without a hit: top-dose activity change, negative = cytotoxicity, most hits filed as cytotoxic. 0.12% of 150,000 active;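 also: potency is read from the fitted curve at half-maximal effect; 0% = DMSO-treated cells and -100% = medium-only wells without cells; nearly all actives have a fitted effect of over 30% in size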
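Cytotoxicity counterscreen: after 24 h compound treatment of genome-edited SNCA-luciferase HEK-293 cells, live-cell protease substrate GF-AFC read by fluorescence after 30 min; activity scaled between DMSO (0%) and medium-only (-100%), curves Hill-fitted.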
GPT2 inh: blocks human glutamate pyruvate transaminase 2. Recombinant GPT2, coupled pyruvate oxidase/HRP Amplex Red fluorescence. Q8TD30. 0.25% of 100,000 active. Potency, µM (highest dose often 57.7 µM), inactives show at the top dose activity change, negative = inhibition, usual class: inhibitors; also: potency is read from the fitted curve at half-maximal effect; nearly all actives have a fitted effect of over 60% in size
Target sequence (Q8TD30 whole entry, looked up): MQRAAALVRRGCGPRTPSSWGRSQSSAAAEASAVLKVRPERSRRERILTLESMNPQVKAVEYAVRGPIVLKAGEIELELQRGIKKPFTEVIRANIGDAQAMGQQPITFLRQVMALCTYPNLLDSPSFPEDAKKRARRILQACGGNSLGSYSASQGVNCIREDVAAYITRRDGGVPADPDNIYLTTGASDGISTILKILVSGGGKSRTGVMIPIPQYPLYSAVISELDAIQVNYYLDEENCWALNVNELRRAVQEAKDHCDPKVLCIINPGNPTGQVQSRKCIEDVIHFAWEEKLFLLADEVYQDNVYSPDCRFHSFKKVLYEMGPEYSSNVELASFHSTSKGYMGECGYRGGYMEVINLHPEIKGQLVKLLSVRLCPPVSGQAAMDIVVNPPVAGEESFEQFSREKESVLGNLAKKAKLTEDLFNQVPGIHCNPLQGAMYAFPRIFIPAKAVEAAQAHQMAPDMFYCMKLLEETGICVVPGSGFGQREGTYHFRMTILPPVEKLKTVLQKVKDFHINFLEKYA
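Fluorescence read-out: pyruvate from GPT2 turnover coupled to pyruvate oxidase, HRP and Amplex Red (0.2mM ThPP, 0.2U/mL PO and HRP, 50uM Amplex final). Substrates 250uM a-KG, 2mM L-alanine; enzyme 10ng/uL; 30 min RT.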
IP6K1 inhibitor: blocks human inositol hexakisphosphate kinase 1; Q92551; IP6K1 kinase, ADP-Glo luminescence, 2 h; stronger effect = lower value; activity change, % (series mostly up to about 58 µM); AID 1645851; 0.81% of 140,000 active; in the data active = activity change below about -25%
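ADP-Glo luminescence measures ADP made by human IP6K1 during a 2 h RT reaction with ATP/IP6 (mix at 1.3 mM/130 uM); top library doses 57.5 and 19.1 uM final.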
SNCA expr inhib: SNCA gene expression inhibition; HEK-293 SNCA-luciferase knock-in, luminescence, 24 h; Potency, µM (doses to about 57.2 µM), inactives show at the highest dose activity change, negative = inhibition, hits mostly inhibitors; 0.17% of 140,000 active;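 also: potency is read from the fitted curve at half-maximal effect; plate controls were DMSO cells for no effect and cell-free wells for full effect; nearly all actives have a fitted effect of over 45% in size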
Starred values were filed as active, the others as inactive; ! = not confirmed by another sample; [ ] = remark or other dose. Unless noted, calls follow the shape of the dose curve; as a rule, active = well fitted curve in the direction sought with a large enough effect; inconclusive = small, poorly fitted or top-dose-only effect, or another doubt; inactive = no such curve, though single readings can be large; an effect the other way counts as inactive or inconclusive. Unless noted, % is scaled to controls: 0 for no effect and ±100 for the full control effect.

Screening Cn1ncc2c(C(=O)N3CCCCC3)cc(-c3cccc(F)c3)nc21 returned IP6K1 inhibitor 21.2.
For CCC(C)S(=O)(=O)c1oc(-c2ccc(F)cc2)nc1S(=O)(=O)c1ccc(F)cc1 (stereo unspecified) the results were HEK293 viab 28.2µM*, IP6K1 inhibitor 0.9 and SNCA expr inhib inconclusive.
For O=C(CCC1CCN(c2cc(NC3CC3)ncn2)CC1)NCc1cc(F)cc(F)c1 the results were HEK293 viab 9.5%, GPT2 inh inactive, IP6K1 inhibitor 11.7 and SNCA expr inhib 4.47µM*.
For CCCNc1cc(N2CCC(CCC(=O)NCc3cccc(OC)c3)CC2)ncn1 the results were HEK293 viab 2.0%, GPT2 inh 4.9%, IP6K1 inhibitor 15.6 and SNCA expr inhib 2.24µM*.
`CS(=O)(=O)c1ncc(N(Cc2ccco2)Cc2ccco2)c(C(=O)Nc2ccccc2Br)n1` gave HEK293 viab -2.0%, IP6K1 inhibitor -19.8 and SNCA expr inhib -7.5%.
`O=C(Cc1ccccc1)N1CCCC2(CN[S+](=O)([O-])c3cccnc3N2)C1` (stereo unspecified) gave IP6K1 inhibitor 16.2.
For CN1CCN(c2ccc3ncc(Nc4ccc(Cl)c(C(F)(F)F)c4)n3n2)CC1 the results were HEK293 viab 12.9%[87.6 µM], GPT2 inh inconclusive, IP6K1 inhibitor -15.6 and SNCA expr inhib inconclusive.
`O=C(CCC1CCN(c2cc(NC3CC3)ncn2)CC1)NCc1ccccc1Cl` gave HEK293 viab 7.4%, GPT2 inh -5.2%, IP6K1 inhibitor 15.2 and SNCA expr inhib 8.91µM*.
For CCn1cc(S(=O)(=O)N2CC(c3nc(CCOc4cccc(C)c4)no3)C2)cn1 the results were HEK293 viab 1.3%, GPT2 inh -7.6%, IP6K1 inhibitor 18.5 and SNCA expr inhib -11.6%.
For O=C(NCc1ccc(C(F)(F)F)cc1)C1CCN(C(=O)c2ccc(-c3cccs3)cc2)CC1 the results were IP6K1 inhibitor -12.1.
Screening CS(=O)(=O)c1ncc(Cl)c(C(=O)N(Cc2ccc(Cl)cc2)Cc2ccco2)n1 returned HEK293 viab 2.51µM*, IP6K1 inhibitor -13.2 and SNCA expr inhib inconclusive.
Nc1cc(-c2ccncc2)c[nH]c1=O was read as HEK293 viab 2.7%[23.9 µM], GPT2 inh 10µM*, IP6K1 inhibitor -8.4 and SNCA expr inhib 16.2%[25.6 µM].
`CC(CN1c2ccccc2Sc2ccccc21)N(C)C` (stereo unspecified) gave HEK293 viab 4.2%, GPT2 inh 10µM*!, IP6K1 inhibitor -16.6 and SNCA expr inhib 1.8%.
For O=C1c2c(O)cc(O)cc2OC(c2ccc(O)c(O)c2)C1O (stereo unspecified) the results were HEK293 viab -4.2%, GPT2 inh inconclusive and SNCA expr inhib -10.1%.
For Cc1ccc(-c2cn3c(n2)sc2cc(C(=O)NCCCN4CCCCCC4)ccc23)cc1 the results were HEK293 viab inconclusive, IP6K1 inhibitor -0.4 and SNCA expr inhib inconclusive.
CN(c1ccccc1)c1cc(=O)c2ccnc(-c3cccnc3)c2o1 was read as HEK293 viab -3.2%[87.6 µM], GPT2 inh 1.1%[88.5 µM], IP6K1 inhibitor -22.1 and SNCA expr inhib inconclusive.
O=C(c1ccc(Cl)nc1)N1CCCC(C(=O)N2CCC(c3nc4ncccc4[nH]3)C2)C1 (stereo unspecified) was read as HEK293 viab 5.9%, GPT2 inh -1.1%, IP6K1 inhibitor 10.1 and SNCA expr inhib 6.7%.
O=S(=O)(c1ccccc1F)N1CC(n2cnnc2-c2ccccc2)C1 was read as HEK293 viab 3.8%, GPT2 inh inactive, IP6K1 inhibitor 17.7 and SNCA expr inhib -25.3%.
Cc1nn2c(c1-c1ccnn1C(C)C)N(Cc1cccc(C#N)c1)CCC2 was read as HEK293 viab inconclusive, GPT2 inh -5.9%[88.5 µM], IP6K1 inhibitor 12.0 and SNCA expr inhib 2.82µM*.
Screening Cn1c(=O)c2c(n3c4ccccc4nc13)NC(=O)CC2c1cccc(F)c1 (stereo unspecified) returned HEK293 viab 13.8%, IP6K1 inhibitor -3.2 and SNCA expr inhib 35.5%.
`CCCOc1ccc(C(=O)N(Cc2ccc(N(C)C)cc2)CC2CCCO2)cc1` (stereo unspecified) gave HEK293 viab -9.3%, IP6K1 inhibitor -10.2 and SNCA expr inhib 15.4%.
For COc1ccc(C(=O)N2CCC(C(NC(=O)c3ccccc3C)C(=O)NC(C)C(C)C)CC2)cc1 (stereo unspecified) the results were HEK293 viab 20µM*, GPT2 inh -16.5%, IP6K1 inhibitor 9.9 and SNCA expr inhib -22.3%.
COCCC1(NC(=O)C(C)c2ccccc2)CCN(S(C)(=O)=O)CC1 (stereo unspecified) was read as HEK293 viab 20µM*, GPT2 inh inactive, IP6K1 inhibitor -12.3 and SNCA expr inhib -14.4%.
Screening CCOc1ccc(Cn2c(CNS(=O)(=O)c3ccc(CC)cc3)nc3cccnc32)cc1 returned HEK293 viab -7.1%, IP6K1 inhibitor -22.3 and SNCA expr inhib -3.5%.
`CC(C)CC(=O)Nc1n[nH]c2c1CN(C(=O)C1CCN(C)CC1)C2(C)C` gave HEK293 viab inconclusive, GPT2 inh -5.6%, IP6K1 inhibitor 5.2 and SNCA expr inhib 0.541µM*.
For O=c1cc(O)cc(/C=C/c2ccc(O)c(O)c2)o1 the results were HEK293 viab -6.5%, GPT2 inh 6.31µM* and SNCA expr inhib -14.6%.
For CNS(=O)(=O)c1ccc(C2CC(=O)Nc3cc(O)c(OC)cc32)cc1 (stereo unspecified) the results were HEK293 viab -8.0%, GPT2 inh inconclusive, IP6K1 inhibitor 0.9 and SNCA expr inhib -10.3%.
Screening CC(C)(C)OC(=O)N1CCC(c2c(C(=O)NCc3ccccc3)cnn2-c2ccc(F)cc2)CC1 returned HEK293 viab 10.9%, IP6K1 inhibitor -10.8 and SNCA expr inhib 11.1%.
For OC[C@H]1O[C@@H](Oc2cc(O)cc(/C=C/c3ccc(O)cc3)c2)[C@H](O)[C@@H](O)[C@@H]1O the results were HEK293 viab -16.1%, GPT2 inh inconclusive and IP6K1 inhibitor 19.4.
O=C(/C=C/c1ccccc1)OC[C@H]1O[C@@H](OC(=O)c2cc(O)c(O)c(O)c2)[C@H](O)[C@@H](O)[C@@H]1O was read as HEK293 viab -19.4%[23.9 µM], GPT2 inh inconclusive and IP6K1 inhibitor -47.4*.
COc1ccc2[nH]c3c(c2c1)CCNC31CCN(C(=O)c2cccn2C)CC1 was read as HEK293 viab 0.5%[12.5 µM], GPT2 inh inactive, IP6K1 inhibitor -1.6 and SNCA expr inhib 25.1µM*.

From PubChem BioAssay
